Laboratory results as given in ChEMBL document CHEMBL1201862, “PubChem BioAssay data set” (2004).
These assays gave more results; the selection is not random.

biological target: T1, Protein RecA (Mycobacterium tuberculosis) (UniProt P9WHJ3); test: M. tuberculosis H37Rv growth inhibition, dose response, strain H37Rv (AID 489010); type: functional;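 also: whole Mycobacterium tuberculosis cells grown in culture and not purified RecA protein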
T1 sequence (whole entry): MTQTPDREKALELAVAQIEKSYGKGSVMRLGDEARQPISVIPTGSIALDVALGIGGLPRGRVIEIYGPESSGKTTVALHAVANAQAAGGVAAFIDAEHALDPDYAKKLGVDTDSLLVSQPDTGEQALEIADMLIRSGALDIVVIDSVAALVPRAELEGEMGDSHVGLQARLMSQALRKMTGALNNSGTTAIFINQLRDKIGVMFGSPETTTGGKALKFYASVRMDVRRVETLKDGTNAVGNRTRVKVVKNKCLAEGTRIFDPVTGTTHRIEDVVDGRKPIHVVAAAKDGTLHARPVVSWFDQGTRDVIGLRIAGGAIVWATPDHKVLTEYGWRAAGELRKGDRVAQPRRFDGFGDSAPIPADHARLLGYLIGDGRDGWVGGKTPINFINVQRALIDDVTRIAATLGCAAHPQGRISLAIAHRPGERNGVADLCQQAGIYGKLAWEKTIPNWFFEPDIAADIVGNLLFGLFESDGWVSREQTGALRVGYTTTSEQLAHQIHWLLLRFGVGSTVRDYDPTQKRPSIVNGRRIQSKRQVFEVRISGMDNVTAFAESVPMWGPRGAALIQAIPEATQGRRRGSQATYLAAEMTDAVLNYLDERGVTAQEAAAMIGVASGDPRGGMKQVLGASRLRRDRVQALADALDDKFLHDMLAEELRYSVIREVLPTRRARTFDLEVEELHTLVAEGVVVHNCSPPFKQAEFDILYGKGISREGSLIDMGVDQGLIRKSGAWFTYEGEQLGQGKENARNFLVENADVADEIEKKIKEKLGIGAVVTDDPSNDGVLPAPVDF

Structure (SMILES) | IC90
Cc1[nH]n(-c2ccccc2)c(=O)c1C(C[N+](=O)[O-])c1ccc(F)cc1 (centres undefined) | 32.8 µM (active)
CN(C1=C(NC(=O)c2ccc(Cl)cc2)C(=O)c2ccccc2C1=O)c1ccccc1 | 16.7 µM (active)
Clc1ccc(-n2nnnc2Sc2ncnc3sccc23)cc1 | 9.74 µM (active)
CC(C)(C)C1CCc2sc(C(=O)NNC(=O)CCl)cc2C1 (centres undefined) | 33.3 µM (active)
O=C(CCl)Nc1cn(-c2ccccc2)nc1-c1ccc(F)cc1 | 49.8 µM (active)
CCn1nc(/C=C/c2ccccc2)nc2c(=O)n(C)c(=O)nc1-2 | 15.4 µM (active)
CC(C)(C)c1csc(Sc2ccc([N+](=O)[O-])cn2)n1 | > 100 µM (active)
C/C(=N\NC(=O)c1ccncc1)c1cc2ccccc2oc1=O | 0.43 µM (active)
Cc1ccc(N(C(=O)CCl)C(C(=O)NC2CCCCC2)c2cccnc2)cc1C (centres undefined) | 30.1 µM (active)
CC(=O)n1cc(N(C(=O)CCl)c2ccc([N+](=O)[O-])cc2)c2ccccc21 | 8.94 µM (active)
COc1cc(NCCCCCCCN)c2ncccc2c1 | 57.8 µM (active)
Cc1[nH]n(-c2ccccc2)c(=O)c1C(c1cccc([N+](=O)[O-])c1)c1c(C)[nH]n(-c2ccccc2)c1=O | > 100 µM (active)
Cc1nn(-c2ccccc2)c(Cl)c1CN(C(=O)CCl)c1ccc(Cl)cc1 | 8.54 µM (active)
Cc1nn(-c2ccccc2)c(Cl)c1CN(C(=O)CCl)c1cccc2ccccc12 | 35.5 µM (active)
CC(C)c1nnc(NC(=O)c2nc(S(=O)(=O)Cc3ccc(F)cc3)ncc2Cl)s1 | > 100 µM (active)
Cc1cccc(Cn2nnc3c2C(=O)c2ccccc2C3=O)c1 | 52.6 µM (active)
Cc1oc2c(c1C(=O)N1CCOCC1)C(=O)c1ccccc1C2=O | 35.2 µM (active)
Cc1sc2ncnc(Sc3nnnn3-c3ccccc3)c2c1C | > 100 µM (active)
Cc1ccc(C(=O)Oc2ccc([N+](=O)[O-])cc2)cc1S(=O)(=O)N1CCCCCC1 | > 100 µM (active)
